From PubChem
HT1080 IDH1KD tx: toxicity to HT-1080 IDH1 knockdown cells (counter line) | HT-1080 IDH1 knockdown viability, ATP luminescence, 48 h | Potency, µM (top dose mostly 46.1 µM), for the others: at the top dose activity, negative = toxicity, hits mostly cytotoxic | hit rate 2% among 360,000;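 note: potency is the fitted concentration of half-maximal effect; 0% = DMSO wells and -100% = cell-free medium wells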
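IDH1KD HT-1080 cells, 750/well, RPMI + 5% FBS; compound pinned after 2 h settling; 48 h, 37 °C; CellTiter-Glo luminescence; % activity normalised to DMSO and no-cell wells; curves fitted, classed by r2 and efficacy.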
HT1080NT lethal: kills 2HG-producing HT-1080-NT fibrosarcoma cells | AID 686970 | hit rate 1.6% among 360,000 | Potency, µM (series often up to 46.1 µM), without a hit: at the highest dose activity, negative = less viability, most hits filed as cytotoxic | HT-1080-NT fibrosarcoma viability, CellTiter-Glo ATP luminescence, 48 h;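 note: NT is the 2HG producing partner of a matched IDH1 knockdown line; potency is the fitted concentration of half-maximal effect; 0% = DMSO-treated cells and -100% = media-only wells without cells; nearly all actives have a fitted effect of over 55% in size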
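Viability by CellTiter-Glo luminescence after 48 h compound exposure at 37C of HT-1080-NT cells (750/well, RPMI, 5% FBS). % activity scaled between DMSO wells and medium-only wells, then curve-fitted and categorized by curve class.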
IL-1B inflam inh: inhibitors of inflammasome signaling (IL-1 beta secretion). AID 743279. activity change, % at 57.5 µM. hit rate 4.7% among 360,000. THP-1 LPS/ATP IL-1B secretion, AlphaLISA, 16 h; active compounds read low; in the data active = activity change below about -50%; inconclusive = mostly about -30% to -49%
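Secreted IL-1B measured by AlphaLISA bead assay after 16 h compound exposure of THP-1 cells; compounds (final up to 57.5 uM) added 1 h before LPS (250 ng/mL) and ATP (1.25 mM) stimulation; lower signal means less secretion.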
TDP1 cell CPT: growth inhibition of DT40 Tdp1-/-;hTDP1 cells with camptothecin (screen for TDP1 inhibitors); chicken DT40 Tdp1-/-;hTDP1 cells + 20 nM CPT, ATP luminescence, 48 h; Potency, µM (doses to about 46.2 µM), for inactives: top-dose activity change, negative = growth inhibition, most hits filed as inhibitors; hit rate 12% among 420,000; note: potency is the fitted concentration of half-maximal effect; nearly all actives have a fitted effect of over 55% in size
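Chicken DT40 Tdp1-/- cells complemented with human TDP1, 400 cells/well, exposed to compounds plus 20 nM camptothecin for at least 48 h at 37 C; viability read as ATP content by CellTiter-Glo luminescence.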
ALOX12 inh: ALOX12 (human) lipoxygenase inhibition; Potency, µM (series often up to 108 µM), without a hit: top-dose activity change, negative = inhibition, hits mostly inhibitors; purified 12hLO, xylenol orange hydroperoxide absorbance; hit rate 1.1% among 580,000; P18054; note: potency is the fitted concentration of half-maximal effect
Target sequence (P18054 whole entry, looked up): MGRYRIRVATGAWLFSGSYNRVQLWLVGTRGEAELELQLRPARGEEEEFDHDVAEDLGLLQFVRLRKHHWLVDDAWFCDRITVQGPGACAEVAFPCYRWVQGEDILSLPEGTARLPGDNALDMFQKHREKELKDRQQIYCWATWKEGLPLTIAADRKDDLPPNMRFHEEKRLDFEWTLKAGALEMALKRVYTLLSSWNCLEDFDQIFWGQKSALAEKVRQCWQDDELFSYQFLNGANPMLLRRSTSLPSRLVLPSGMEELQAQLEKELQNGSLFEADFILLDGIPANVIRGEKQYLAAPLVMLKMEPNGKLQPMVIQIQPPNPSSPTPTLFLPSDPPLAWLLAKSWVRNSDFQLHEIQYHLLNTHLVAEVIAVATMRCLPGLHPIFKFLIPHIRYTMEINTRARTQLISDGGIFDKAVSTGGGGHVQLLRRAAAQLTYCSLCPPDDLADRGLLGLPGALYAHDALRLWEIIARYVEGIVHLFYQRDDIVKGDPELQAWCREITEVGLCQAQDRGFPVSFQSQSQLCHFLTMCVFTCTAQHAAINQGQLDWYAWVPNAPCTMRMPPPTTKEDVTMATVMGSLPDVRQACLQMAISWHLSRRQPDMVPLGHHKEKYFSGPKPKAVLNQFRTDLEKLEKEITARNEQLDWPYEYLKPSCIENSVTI
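Purified human 12hLO at 150 nM in 25 mM Hepes, 0.01% Triton X-100, pH 7.0, preincubated 15 min at room temperature with compound. Reaction started with 40 uM arachidonic acid, 30 min at room temperature. Hydroperoxide measured by Fe-xylenol orange, 573/405 nm absorbance ratio.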
DT40 TDP1 no CPT: qHTS for Inhibitors of human tyrosyl-DNA phosphodiesterase 1 (TDP1): qHTS in cells in absence of CPT. DT40 Tdp1-/- hTDP1 cells, no CPT, ATP luminescence, 48 h. Potency, µM (top dose mostly 46.2 µM), without a hit: at the top dose activity change, negative = growth inhibition, hits mostly inhibitors. AID 686978, 2013. hit rate 15% among 420,000; note: potency is the fitted concentration of half-maximal effect; nearly all actives have a fitted effect of over 55% in size
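Camptothecin absent (DMSO only). Human TDP1-complemented DT40 knockout cells, 400 cells/well, 37 °C for minimum 48 hr; ATP measured via CellTiter-Glo, 30 min dark incubation, luminescence.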
* hit, by the source's call; i = inactive; ? = inconclusive; . = no result shown. This excerpt belongs to a sample that is enriched for hits. Unless noted, calls come from the whole dose curve; as a rule, active = well fitted curve in the direction sought with a large enough effect; inconclusive = small, poorly fitted or top-dose-only effect, or another doubt; inactive = no such curve, though single readings can be large; an effect the other way counts as inactive or inconclusive. Unless noted, % is set by controls: 0 for no effect and ±100 for the full control effect.

SMILES | HT1080 IDH1KD tx | HT1080NT lethal | IL-1B inflam inh | TDP1 cell CPT | ALOX12 inh | DT40 TDP1 no CPT
CC(C)(C)c1cc(/C=C(\C#N)C(N)=S)cc(C(C)(C)C)c1O | . | . | . | 0.562µM* | ? | 0.708µM*
O=S(=O)(c1cccc2ccccc12)N1CCC2CC1c1cc(-c3ccc4c(c3)OCO4)ccc12 (stereo not given) | 23.3% | ? | 27.2 | ? | 4.9% | ?
CC(C)(C)C(=O)N(CCN(C(=O)C(C)(C)C)c1ccccc1)c1ccccc1 | 1.7% | 12.5% | 0.9 | ? | 18.0% | ?
NC(=S)N=Nc1c(O)[nH]c2c(Br)cc(Br)cc12 | -0.4% | -2.4% | 63.1 | ? | -11.3% | 20.6µM*
O=C(NCC(c1cccnc1)N1CCOCC1)C1CCCCC1 (stereo not given) | 0.1% | 1.7% | 6.7 | 16.6% | 28.7% | -5.3%
COc1ccc(NC(=O)c2ccco2)cc1NC(=O)COc1ccc(Cl)cc1C | . | . | . | 10.3µM* | ? | 9.2µM*
COc1cccc(-c2cn3nc4c(nc3n2)CCCC4)c1 | 16.4µM* | ? | -12.7 | -35.3% | . | 16.4µM*
CCCCn1c(N)c(NCC)c(=O)[nH]c1=O | -1.9% | 14.0% | 32.1 | ? | 47.8% | 23.1µM*
COC(=O)Cn1c(CN2CCN(c3ccccc3)CC2)nc2c1c(=O)n(C)c(=O)n2C | . | . | . | . | -58.3% | .
Cc1ccc(S(=O)(=O)NCCC(=O)Nc2nccs2)cc1 | -27.3% | -5.2% | -64.3* | 12.8% | 8.3% | -14.3%
Cc1ccc(S(=O)(=O)N2CCN(C(=O)c3cccs3)CC2)cc1C | 0.0% | -0.1% | -7.0 | -22.5% | 0.1% | ?
COc1ccccc1NC(=O)CN(c1ccc([N+](=O)[O-])cc1)S(=O)(=O)c1ccccc1 | -3.7% | 2.8% | 0.8 | 10.8% | -12.6% | -20.3%
COc1ccc(C(=O)CCN(C)C)c2ccccc12 | . | . | . | 1.26µM* | . | 2.82µM*
COCCN1CCn2c(nc3cc(NC(=O)c4ccc(OC)cc4)ccc32)C1 | 23.1% | 28.4% | -6.6 | 20.6µM* | 0.0% | 20.6µM*
Cc1ccc2nc(-c3ccc(Cl)cc3)cc(C(=O)NCc3ccncc3)c2c1 | . | . | . | . | -4.0% | .
O=c1c2ccccc2oc2cc(NCCCn3ccnc3)ccc12 | 1.0% | 0.4% | -19.4 | ? | 8.4% | ?
COc1cccc(Nc2nc(-c3sc(C)nc3C)cs2)c1 | -13.0% | -17.0% | 3.0 | -17.0% | 0.0% | ?
Cc1cccc2sc(N(CCN(C)C)C(=O)/C=C/c3cccs3)nc12 | ? | ? | -93.3* | 16.4µM* | ? | 18.4µM*
CCN(CC)CCN(C(=O)c1ccc([N+](=O)[O-])cc1)c1nc2ccc(OC)cc2s1 | 10.5% | 12.1% | -12.8 | 5.6% | -2.4% | -1.0%
COc1ccc(-c2cn3c(n2)sc2cc(C(=O)Nc4c(C)cccc4C)ccc23)cc1 | . | . | . | 13µM* | -8.9% | 9.2µM*
COCc1c(C(=O)NCCc2ccc(OC(F)F)cc2)oc2ccccc12 | -1.1% | -4.7% | -8.2 | 13µM* | 3.1% | 11.6µM*
c1ccc2c(c1)CCN(c1nc3cc4c(cc3s1)OCCO4)C2 | ? | ? | -57.9* | 10.3µM* | ? | ?
COc1ccccc1CNC(=O)CSc1nnc(C)n1C1CCCCC1 | . | . | . | . | 16.3% | .
COc1cc(C2CC(=O)Nc3[nH]ncc32)ccc1OCc1ccc(Cl)cc1 (stereo not given) | . | . | . | . | -40.6% | .
COCCn1cnc2c1c(=O)n(CC(=O)Nc1cccc(C)c1C)c(=O)n2Cc1ccccc1 | . | . | . | . | -3.6% | .
SMILES | HT1080 IDH1KD tx | HT1080NT lethal | IL-1B inflam inh | TDP1 cell CPT | ALOX12 inh | DT40 TDP1 no CPT
COCCNC(=O)c1c(N)n(/N=C/c2ccc(F)cc2)c2nc3ccccc3nc12 | 10.2% | 6.8% | -25.8 | ? | 12.5% | ?
Cc1ccc(S(=O)(=O)N2C[C@@H]3[C@H]4CC[C@H](C4)[C@@H]3[C@@H](C)[C@@H]2c2cn(Cc3ccccc3)c3ncccc23)cc1 | -4.1% | -0.2% | -17.8 | 23.1µM* | -17.8% | 20.6µM*
COc1ccc(C(C)(O)c2nc(-c3cncnc3)cs2)cc1 (stereo not given) | 1.8% | 15.3% | 41.8 | -12.6% | -11.1% | -19.4%
CN(C)c1ccc(-c2nccc(NCc3cccs3)n2)cc1 | . | . | . | 20.6µM* | ? | 23.1µM*
CC1CN(S(=O)(=O)c2cccc(C(=O)N(CCc3ccccc3)Cc3ccccc3)c2)CC(C)O1 (stereo not given) | -26.5% | -8.0% | -23.3 | 7.31µM* | . | 5.8µM*
Fc1ccccc1NC(=S)NCCc1ccccc1 | 0.5% | -1.1% | 39.1 | 7.31µM* | 0.0% | 9.2µM*
COc1ccc(-n2nc3c(N4CCC(C(=O)NCCc5ccco5)CC4)nnc(C)c3c2C)cc1 | ? | ? | -50.7* | ? | -25.6% | ?
COC(=O)c1ccc(N/C=C/C(=O)c2ccc(Cl)c(Cl)c2)cc1 | . | . | . | . | 15.7% | .
C/C(CC(=O)Nc1ccc(N(C)C)cc1)=N\NC(=O)c1ccccc1O | ? | 20.6µM* | 28.4 | -17.3% | 10.7% | -1.7%
COc1ccccc1NC(=O)c1cnn(-c2ccccc2)c1-n1cccc1 | . | . | . | 18.4µM* | -14.7% | 18.4µM*
O=C(NC1CC1)c1c(O)c2ccccc2[nH]c1=O | -1.9% | -3.0% | -61.3* | ? | 3.1% | -14.4%
O=c1nc(-c2ccccc2Cl)c2cc(F)ccc2[nH]1 | -11.3% | -15.4% | 0.6 | -13.5% | i | ?
